CF NFkB block – cystic fibrosis NF-kB activation inhibition. KKLEB NF-kB-GFP reporter, PAF-induced, GFP fluorescence overnight. inhibition, % at 5 µM. 0.86% of 360,000 active. AID 588850;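 active = at least 50% inhibition at 5 µM, scaled per plate between neutral and stimulator controls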;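 also: PAF is a Pseudomonas aeruginosa culture filtrate used as stimulus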
Shn3 3UTR inh – reduces Shn3 3'UTR luciferase signal in osteoblasts | 0.52% of 360,000 active | inhibition, % at 12.5 µM | Clone20 osteoblast Shn3 3'UTR firefly luciferase, 24 h | AID 588674;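 active = mean inhibition of at least 75% with every replicate also reaching 75%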
KKLEB cytotox – reduces viability of KKLEB cystic fibrosis airway cells; KKLEB CF airway cells viability, ATPlite luminescence, overnight; hits give low values; cells stimulated with P. aeruginosa culture filtrate; activity change (cytotoxicity), % at 5 µM; 0.36% of 360,000 active; AID 602141;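 active = corrected activity change at or below -50% at 5 µM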
MITF TRPM1 inh – reduces MITF-dependent TRPM1 promoter luciferase signal | SK-MEL-5 TRPM1 promoter luciferase, 24 h | inhibition, % at 12.5 µM | 0.83% of 330,000 active | AID 488899;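 active = mean inhibition across replicates of 60% or more, whatever share of single replicates reaches that level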
EBV LMP1 NFkB – inhibitors of Epstein-Barr LMP1-induced NF-kappaB reporter; LMP1-induced NF-kappaB luciferase reporter cells, luminescence; inhibition, % at 12.5 µM; 0.69% of 350,000 active; AID 504558; in the data active = inhibition above about 41%
Peg3 promoter – Peg3 promoter activity inhibition. HeLa PEG-Prom luciferase reporter, luminescence, overnight. inhibition, % at 20 µM. 1.7% of 360,000 active. AID 588405;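 active = inhibition of at least 50% at 20 µM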
Hits are given with their value; - = inactive; ? = inconclusive; . = no result shown; ! = not confirmed by another sample. Sampled rows, rich in hits. Any-hit rate of the full collection: about 2.9%.

SMILES | CF NFkB block | Shn3 3UTR inh | KKLEB cytotox | MITF TRPM1 inh | EBV LMP1 NFkB | Peg3 promoter
COc1ccc(OCc2cccc(C(=O)Nn3cc([N+](=O)[O-])cn3)c2)cc1 | - | - | - | - | 83 | -
O=C(/C=C/[C@H]1O[C@@H](n2cnc3c(NC(=O)c4ccccc4)ncnc32)[C@H](O)[C@@H]1O)NCc1ccc2c(c1)OCO2 | - | - | - | . | . | -
CC(=O)N(C(C)=O)c1ncc2c([nH]c3ccccc32)c1C#N | 89.5 | - | - | - | - | -
O=C(CSc1ccc(Cl)cc1)N/N=C/c1ccc([N+](=O)[O-])o1 | - | - | - | 62 | - | -
Nc1ccc(Cn2ccc3c4c(N)nc(N)nc4ccc32)cc1 | - | - | - | 85 | - | 102
COc1ccccc1-n1c(SCC(=O)N2CCCCC2)nc(O)c(Cc2ccccc2)c1=O | - | - | - | - | - | 97
CC1CCN(c2ccc(-c3ccc(NC(=O)C(F)(F)F)cc3)nn2)CC1 | - | - | - | - | 46 | -
CC1=CN2C(c3cccc([N+](=O)[O-])c3)=NON(c3ccc(C)cn3)C2C=C1 (stereo not drawn) | - | - | - | . | . | -
Cn1c(N)c(C#N)c(-c2ccccc2)c(C#N)c1=O | - | - | - | . | . | -
O=C(c1ccc(COc2ccccc2Cl)o1)N1CCCC1 | - | - | - | - | 46.6 | -
CCN(CC)S(=O)(=O)c1ccc(N2CCOCC2)c(NS(=O)(=O)c2ccc(Cl)s2)c1 | - | - | - | . | - | -
CCSc1nc(COC(=O)NC)c(COC(=O)NC)n1C | - | - | - | - | - | -
COC(=O)C1C2CC3c4[nH]c5cc(OC)ccc5c4CCN3CC2CC(OC(=O)CC(C)=O)C1OC (stereo not drawn) | - | - | - | - | - | -
CN1CCN(C2Cc3cc(F)ccc3Sc3ccc(Cl)cc32)CC1 (stereo not drawn) | - | - | - | - | - | -
C(C#CCN1CCOCC1)#CCN1CCOCC1 | - | - | - | - | - | -
O=C(COc1ccccc1[N+](=O)[O-])NCC1(N2CCCCC2)CCCCC1 | - | - | - | - | - | -
CCC(C)(C)c1ccc(OCCCC[n+]2cccc(C)c2)c(C(C)(C)CC)c1 | 60 | 88 | - | 98 | - | 101
C=CCn1cc(-c2ccccc2)cc(C#N)c1=O | - | - | -96 | - | - | -
COc1ccc(CSc2ccc(-c3nc4ccccn4c3NCc3ccccc3)cc2OC)cc1 | - | - | - | - | - | -
COc1ccc(S(=O)(=O)N2CCCCC2)cc1NC(=O)c1ccco1 | - | - | - | - | - | -
CC(=O)c1ccc(S(=O)(=O)N2CCN(C(=O)c3ccc(-n4nc(C)c(Cl)c4C)cc3)CC2)cc1 | - | - | - | - | - | -
CC1CCCC(C)N1CCCNC(=O)c1ccc2c(c1)NC(=O)c1ccccc1S2 (stereo not drawn) | - | - | - | - | - | -
O=C(CN1C(=O)c2ccccc2S1(=O)=O)c1ccccc1Cl | - | - | - | 77.6 | 67.3 | -
CCc1ccc(NC(=S)N2CCN(c3cccc(OC)c3)CC2)cc1 | - | - | - | - | - | -
CSc1nc(=O)[nH]nc1Sc1ccccc1 | - | - | - | . | - | -
SMILES | CF NFkB block | Shn3 3UTR inh | KKLEB cytotox | MITF TRPM1 inh | EBV LMP1 NFkB | Peg3 promoter
COc1ccc(Cl)cc1NC(=O)CN(C)S(=O)(=O)c1cccs1 | - | - | - | - | 47 | -
CN(C)S(=O)(=O)c1cccc(-c2nn(-c3ccccc3)cc2/C=C2\SC(=S)NC2=O)c1 | 53 | - | - | - | - | 60
CCN(CC)C(=O)C1=C(C)N(Cc2ccc(OC)cc2)C(=O)C(CC(=O)NCc2cccs2)C1 (stereo not drawn) | - | - | - | . | - | -
CC(O)(c1cccnc1)c1nc(-c2ccc3ccccc3c2)cs1 (stereo not drawn) | - | - | - | . | . | -
CN1CCC2(CC1)Nc1nc(SCc3ccc(Cl)cc3)nn1C1=C2CN(C)CC1 | - | - | - | - | - | 52
COC(=O)c1ccc2c(=O)n(CCCCCC(=O)N3CCN(c4ccc(F)cc4)CC3)c(=O)[nH]c2c1 | - | - | - | - | - | 90
C=C(C(=O)c1ccccc1)C(C(=C)C(=O)c1ccccc1)c1ccc(OC)cc1 | - | 96.7 | - | 81.5 | - | 104.6
CC(=NNC(=O)c1ccncc1)c1ccccc1Cl | - | - | - | - | - | -
CCOC(=O)c1c(NC(=S)NCCc2ccccc2)sc2c1CC(C(C)C)OC2 (stereo not drawn) | 60 | - | - | - | - | -
C[C@@H]1CN([C@H](C)CO)C(=O)CCCn2nncc2CO[C@H]1CN(C)Cc1ccc2c(c1)OCCO2 | - | - | - | . | - | -
CCN1CCN(Cc2ccc(NC(=O)c3ccc(C)c(NC(=O)c4c[nH]c5cc(C(F)(F)F)ccc5c4=O)c3)cc2C(F)(F)F)CC1 | 94 | 99! | -83 | 103 | 63! | 103
O=C(NCC(F)(F)F)c1csc([C@@H]2O[C@H](CO)[C@H](O)[C@H](O)[C@H]2O)n1 | - | - | - | . | . | -
CC1CCCC(CC(N)=O)CC1 (stereo not drawn) | - | 94.0 | - | - | - | -
COc1cc(NC(=O)c2nccnc2N)cc(C(=O)Nc2cccc(C(F)(F)F)c2)c1 | - | - | - | - | - | -
Cc1cc(C)n2c(=O)c3ccc(Cl)cc3nc2c1C#N | - | - | - | - | - | -
CSc1nc2c(cc1C#N)CCC2 | - | - | - | - | - | -
FC(F)(F)c1cccc(NC(=S)NC(c2ccccc2)c2ccccc2)c1 | - | ? | - | - | - | 50.1
Cc1cc(Cl)n2c(nc3cc(F)c(F)cc32)c1C#N | 89.4 | 96.3 | -69.3 | 98.0 | - | 110.3
CCn1c2ccccc2c2cc(C3C(C#N)=C(N)Oc4n[nH]c(COC)c43)ccc21 (stereo not drawn) | - | - | - | - | 92 | 89
COc1ccc(NS(=O)(=O)c2cc(NC(=O)CNC(=O)c3cccc(OC)c3)ccc2C)cc1 | - | - | - | 69 | - | -
CCC(C)(C)C1CCC2(CC1)NC(=O)N(CC(=O)N1CCN(c3ccccc3OC)CC1)C2=O (stereo not drawn) | - | - | - | . | - | -
Cc1ccc(C23CC4CC(CC(CN)(C4)C2)C3)cc1 | - | - | - | - | - | 103
